Screens from PubChem.
Abeta yeast res – qHTS for compounds that reverse cellular toxicity of Amyloid beta (A-beta) peptide in yeast: Primary Screen; Potency, µM (top dose mostly 46.1 µM), actives largely listed as activators; actives 0.063% (n = 410,000); yeast expressing A-beta42, growth rescue, OD600, 48 h; response scale: 0% DMSO, 100% iron-clioquinol control; further: nearly all actives have a fitted effect of over 55% in size
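Growth rescue measured by 600 nm absorbance after 48 h yeast culture at 30 C with compound. Values normalized between DMSO and an equimolar ferric chloride plus clioquinol control.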
TDP43 rescue – qHTS of TDP-43 Inhibitors; TDP-43 expressing yeast growth rescue, BacTiter-Glo, 24 h; Potency, µM (top dose mostly 46.1 µM), for the others: top-dose growth rescue (activation), hits mostly activators; actives 1.8% (n = 410,000); further: % of control where 0% means no effect; nearly all actives have a fitted effect of over 50% in size
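Yeast cells expressing TDP-43 under galactose induction are exposed to compounds for 24 hr at 30 deg C. BacTiter-Glo luminescence measures growth, so protective compounds score as activators.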
aSyn rescue – qHTS of alpha-syn Inhibitors; Yeast expressing alpha-synuclein, growth rescue, BacTiter-Glo, 24 h; Potency, µM (series often up to 46.1 µM), for inactives: top-dose growth rescue (activation), hits mostly activators; actives 0.14% (n = 370,000); AID 652106, 2013; further: % of control where 0% means no effect; nearly all actives have a fitted effect of over 65% in size
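Galactose-induced alpha-syn yeast (OD600=0.02, raffinose-pregrown) + pinned cpd, 24 hr, 30 deg C; growth by BacTiter-Glo luminescence. Growth restoration scores as activation.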
Chronic BCR inh – qHTS Assay to Find Inhibitors of Chronic Active B-Cell Receptor Signaling; ABC-DLBCL IkBa-CBG/CBR reporter, luminescence ratio, 4 h; Potency, µM (doses to about 46.1 µM), for the others: at the top dose activity change, negative = inhibition, actives largely listed as inhibitors; actives 0.05% (n = 340,000); active means well fitted inhibition curve with a large enough effect in the signal ratio, with a control signal flat, not every such curve was filed as active; inconclusive means small, poorly fitted or top-dose-only effect, or effect the other way, or a change in a side signal; the % refers to the signal ratio;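 further: plate controls were basal doxycycline-induced cells for no effect and cells given 10 µM MG132 for full effect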
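TMD8 human ABC-DLBCL cells with doxycycline-inducible IκBα–green luciferase fusion and unfused red luciferase, in 0.5% FBS medium; compounds up to 46 uM, 4 h at 37C. Green/red luminescence ratio, filter-overlap corrected, fitted to concentration-response curves.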
uPA surface inh – qHTS for Inhibitors of Cell Surface uPA Generation; cell surface uPA generation assay, qHTS; actives 0.31% (n = 330,000); Potency, µM (top dose mostly 38.3 µM), for inactives: top-dose activity change, negative = inhibition, usual class: inhibitors; AID 540303, 2011; active means well fitted inhibition curve with a large enough effect; inconclusive means small, poorly fitted or top-dose-only effect; inactive means no such curve, though single readings can be large or run the other way; tested in mouse RAW 264.7 cells; further: on the % scale 0 is the no-effect control and ±100 the full control effect; nearly all actives have a fitted effect of over 55% in size
FUS yeast rescue – qHTS for Suppressors of FUS Proteinopathy: Primary screen using FUS-linked yeast assay. Potency, µM (titrated, usually from 76.6 µM), most hits filed as activators. S. cerevisiae FUS-expressing, growth rescue, OD600, 24 h. actives 0.24% (n = 390,000);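 further: plate controls were DMSO vehicle for no effect and reference control for full effect; nearly all actives have a fitted effect of over 55% in size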
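Restored growth of FUS-toxic S. cerevisiae, read as 600 nm absorbance after 24 h at 30C in galactose medium (starting OD 0.005). Controls CP55940 and DMSO.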
Numbers without * were called inactive; i = inactive; ? = inconclusive; · = no result shown; [ ] = another dose, or the depositor's remark. A selection: hits, their analogues and other compounds. The true share with any hit is near 2.3%. Unless noted, the call rests on the fitted dose curve; in most records, active means well fitted curve in the direction sought with a large enough effect; inconclusive means small, poorly fitted or top-dose-only effect, or another doubt; inactive means no such curve, though single readings can be large; an effect the other way counts as inactive or inconclusive. Potency means the concentration at half of the fitted maximal effect.

SMILES | Abeta yeast res | TDP43 rescue | aSyn rescue | Chronic BCR inh | uPA surface inh | FUS yeast rescue
CCc1nnc(NC(=O)c2nc(SCc3ccccc3F)ncc2Cl)s1 | i | 17.8µM* | · | · | · | i
O=C(COC(=O)C12CC3CC(CC(O)(C3)C1)C2)Nc1ccc(OC(F)F)cc1 | i | 5.4% | -0.9% | -0.2% | -7.0% | i
FC(F)(F)c1cccc(NC(=S)NCc2ccccc2)c1 | ? | 14.1µM* | -24.3% | 10.5% | 0.8% | i
Cc1cc(C)n(-c2ncccc2[N+](=O)[O-])n1 | i | 7.1% | 6.2% | -4.6% | -1.3% | i
O=C(CCS(=O)(=O)c1nc(-c2cccs2)cc(C(F)(F)F)n1)Nc1ccc(Br)cc1 | i | ? | · | · | · | i
COc1ccc2nc(SCC(=O)NC3CCCCC3C)[nH]c2c1 (stereo unspecified) | i | 22.3% | -1.1% | -3.4% | 8.91µM* | i
COC(=O)CSc1nc2sc3c(c2c(=O)n1-c1ccccc1)CCN(C)C3 | i | -2.9% | 3.8% | 1.0% | -4.9% | i
COc1ccc(Cc2nnc(SCc3ccc([N+](=O)[O-])cc3)o2)cc1 | i | 17.8µM* | 6.5% | -2.1% | 4.5% | i
O=C(Nc1cccc(C(=O)N2CCCCC2)c1)c1nsc2ccccc12 | i | 35.5µM* | · | · | · | i
COc1ccc(/C=C2\Oc3ccccc3C2=O)cc1 | i | 23.4% | 1.9% | ? | 7.08µM* | i
O=C(CSc1ccc(-c2ccccn2)nn1)NCc1ccccc1 | i | -10.1% | -2.5% | 0.0% | 3.5% | i
Cc1nc(S(=O)(=O)c2cccc(Cl)c2)nc2c1CCC2 | i | 14.1µM* | ? | -0.2% | -1.3% | ·
COc1ccc(CCNS(=O)(=O)c2ccc(Br)s2)cc1 | i | 11.2µM* | 0.5% | -4.0% | -1.5% | i
COc1ccc(-c2cc(C(=O)N(C)Cc3ccc(F)cc3)c3ccccc3n2)cc1OC | i | 22.4µM* | -5.3% | · | 2.0% | i
Cc1ccc(OCc2nc3ccccc3n2C(C(=O)Nc2c(C)cccc2C)C2CC2)cc1 (stereo unspecified) | i | -16.8% | -0.8% | · | · | 8.91µM*
O=C(Nc1cccc(S(=O)(=O)Nc2ccc(Cl)cc2)c1)c1ccc(Cl)nc1 | i | 8.3% | 5.3% | ? | 5.01µM* | i
CC(NC(=O)c1ccco1)c1cccc2ccccc12 (stereo unspecified) | i | 20µM* | -0.5% | -8.7% | 0.7% | i
O=C(C1CCCCC1)N1CCN=C1SCc1cccnc1 | i | ? | 1.7% | ? | -10.5% | i
CC(C)c1nnc(NC(=O)c2nc(S(=O)(=O)Cc3ccc(F)cc3)ncc2Cl)s1 | i | 7.6% | 12.4% | ? | 1.3% | i
O=C(N/N=C/c1ccc2c(c1)OCO2)c1sc2cccc(Cl)c2c1Cl | i | 21.5% | 6.7% | -24.6% | 3.9% | ·
COc1ccc(Cl)cc1NC(=O)c1c(NCc2cccnc2)sc2c1CCC(C)C2 (stereo unspecified) | i | 22.4µM* | · | ? | · | i
O=C(NC(=S)Nc1ccccc1N1CCCCC1)c1ccco1 | i | 35.5µM* | 2.2% | ? | 2.7% | i
CCOC(=O)c1c(NC(=O)c2ccc(OCC)c(Br)c2)sc2c1CCCC2 | i | 14.1% | · | · | · | i
Cc1ccc(NC(=O)C(C)c2ccc([N+](=O)[O-])cc2)cc1Cl (stereo unspecified) | ? | 11.2µM* | 2.3% | 13.1% | 3.6% | i
Cc1cc(=O)oc2c(C)c3occc3cc12 | ? | 2.51µM* | ? | 0.1% | -7.9% | i
SMILES | Abeta yeast res | TDP43 rescue | aSyn rescue | Chronic BCR inh | uPA surface inh | FUS yeast rescue
Cc1sc2nc(-c3cccnc3)nc(Cl)c2c1-c1ccccc1 | i | 25.1µM* | -23.2% | -0.5% | -13.7% | ·
Cc1ccc(CNC(=O)c2c(Nc3ccccc3C)sc(C(=O)c3ccc(F)cc3)c2N)cc1 | i | 23.2% | · | 22.4µM* | · | ?
Cc1ccc(/C=C/C(=O)c2ccc(O)cc2)cc1 | i | 2.7% | -6.5% | ? | -9.5% | ?
O=S(=O)(c1ccc(Oc2ccc(Br)cc2)cc1)N1CCOCC1 | i | 25.1µM* | -2.1% | 5.7% | 2.1% | i
COc1ccc(NC(=O)CCS(=O)(=O)c2nc(-c3ccc4c(c3)OCO4)cc(C(F)(F)F)n2)cc1 | i | ? | · | · | · | i
N#Cc1sc2nc(C3CC3)cc(-c3ccccc3)c2c1N | i | 14.2% | 4.2% | 3.2% | -1.6% | i
O=c1c(-c2cc3ccccc3[nH]2)nc2ccccc2n1C(CCc1ccccc1)c1nc2ccccc2[nH]1 (stereo unspecified) | ? | ? | 29.3% | · | · | ?
Cc1ccc(C(=O)C2=C(O)C(=O)N(Cc3cccnc3)C2c2ccc(Cl)cc2)o1 (stereo unspecified) | i | -13.9% | -17.9% | -4.8% | -1.3% | 28.2µM*
Nc1nonc1-n1nnc(C(=O)N/N=C/c2ccoc2)c1CSc1ccc(Cl)cc1 | · | 0.9% | -0.8% | 1.6% | -8.3% | i
CC(Sc1nnc(COc2ccc(Cl)cc2)n1-c1ccccc1)C(=O)O (stereo unspecified) | i | · | -7.9% | 7.1% | 0.5% | i
CCOc1cccc(/C=C/c2ccc3cccc(O)c3n2)c1OC | i | 19.7% | 9.6% | ? | -1.4% | i
COc1ccc(C(=O)NCC(=O)OCc2ccc(F)cc2Cl)cc1OC | i | 11.3% | 2.1% | 0.9% | 5.6% | i
N/C(=N\c1nc2ccccc2o1)NC(=O)c1ccccc1 | i | 15.0% | 1.9% | ? | 0.2% | i
Cc1ccnc(Nc2nc(-c3ccc(O)c(O)c3)cs2)c1 | i | · | -14.4% | ? | -11.1% | ?
Cc1ccc(CNc2ncnc3c2cnn3-c2ccc(C)cc2C)cc1 | i | 35.5µM* | · | ? | · | i
Cc1ccc(C(=O)c2cnc3ccccc3c2-c2ccccc2)cc1 | i | ? | -9.3% | ? | -2.1% | i
COc1ccccc1-c1c(C)[nH]n2c(=O)c(Cc3ccccc3)c(C)nc12 | i | 3.7% | -3.8% | 3.5% | -25.2% | i
Cc1nc2cc(-c3cccc(F)c3)nn2c(C)c1CCC(=O)NC1CCCCC1 | i | -4.2% | · | · | · | i
